RecA splice inh: Mtb RecA intein splicing inhibitors, primary screen, biochemical, fluorescence, HTS. cell-free RecA intein splicing. inhibition, % (test concentration not listed). hit rate 0.75% among 290,000; in the data active = inhibition above about 30%;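 note: 0% = vehicle wells and 100% = reference inhibitor control wells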
GDH-TPI counter: GDH-TPI coupling enzyme inhibitors, primary screen, artefact control for M. tuberculosis FBA inhibitor project, biochemical, absorbance, full deck; inhibition, % at 4.8 µM; hit rate 1.2% among 360,000; GDH-TPI coupled enzyme counterscreen, NADH absorbance; AID 588335, 2011;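 note: 0% = DMSO wells and 100% = wells lacking the enzyme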
FBA Mtb inh: Mtb FBA enzyme inhibitors, primary screen, biochemical, fluorescence, strain H37Rv. purified M. tuberculosis FBA, fluorescence read-out. inhibition, % at 1 µM. hit rate 2.3% among 360,000. AID 588726, 2011; in the data active = inhibition above about 27%;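 note: 0% = vehicle and 100% = reference inhibitor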
CCHFV vOTU inh: CCHFV vOTU protease inhibitors, primary screen, biochemical, Pep-AMC substrate, fluorescence; Crimean-Congo hemorrhagic fever virus L polyprotein viral ovarian tumor (vOTU) protease …; inhibition, % at 11.5 µM; hit rate 0.55% among 370,000; note: 0% = vehicle wells with enzyme and 100% = no enzyme wells
Mtb betalactam: beta-lactam sensitization of Mtb H37Rv, H37Rv. M. tuberculosis H37Rv growth with meropenem, percent inhibition. hit rate 0.27% among 330,000. inhibition, % at 25 µM; call rule not given here;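 note: growth measured after seven days incubation then overnight dye step; 0% = bacteria only wells and 100% = bacteria with antibiotic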
Starred values were filed as active, the others as inactive; i = inactive; · = no result given; + = active, no number. Hits are enriched below; roughly 4.2% of the tested compounds scored in any of these assays. Cut-off read from the data, not from the text of the source, unless noted: active = inhibition above about 30%; inactive = the rest.

SMILES | RecA splice inh | GDH-TPI counter | FBA Mtb inh | CCHFV vOTU inh | Mtb betalactam
COC(=O)[C@]12C[C@H](CC(=O)NCCc3ccccc3OC)C(=O)N(CCc3ccc(OC)c(OC)c3)C1=C[C@H](C(C)(C)C)O[C@@H]2C | · | · | · | 21 | ·
O=C1C(=O)N(c2ccc(O)cc2)C(c2ccccc2[N+](=O)[O-])/C1=C(\O)c1ccccc1 (configuration not stated) | 1 | 36* | -5 | 21 | 0
Cc1ccc(C(=O)C(=O)c2ccc(C)c(N)c2)cc1N | 1 | 10 | -1 | -4 | 5
Cc1ccc(-c2c(NC(=O)C3CC3)nc3ncccn23)cc1 | · | · | · | -57 | ·
CC(=O)Oc1ccc2c3c(c(=O)oc2c1C)CCCC3 | -5 | 2 | + | -35 | 41
COc1cccc(Nc2nc3ccccc3nc2NS(=O)(=O)c2cccs2)c1 | -12 | 37* | 17 | 4 | -11
Cc1ccc(S(=O)(=O)NN2C(=O)/C(=C/c3cccs3)SC2=S)cc1 | 20 | 31* | -4 | 14 | 1
CN(CC(=O)Nc1ccc(C#N)cc1)CC(=O)Nc1ccc(N2CCOCC2)cc1 | -2 | 2 | -3 | 4 | 7
c1ccc2c(Nc3nnc(-c4ccncc4)s3)cccc2c1 | -1 | 38* | 0 | -10 | 65
CNC(=S)NN=C(C)c1ccc(OC)cc1O | · | 39* | 4 | 3 | ·
CCCCc1cc(=O)oc2cc(OC(C)C(=O)NCc3ccccn3)c(Cl)cc12 (configuration not stated) | -3 | -1 | 2 | 7 | 81
COc1cc(OC)cc(-c2nnc(Sc3ccc(C=O)cc3[N+](=O)[O-])o2)c1 | 52* | · | · | · | -5
COCCCNC(=O)c1ccc(Cn2c(=O)c3ccccc3n(Cc3ccc([N+](=O)[O-])cc3)c2=O)cc1 | · | · | · | 3 | ·
CCc1nc2c(c(=O)[nH]1)C(CC)(CC)Cc1ccccc1-2 | -2 | 7 | 0 | -3 | 2
CN(C)c1ccc(/C=N/NC2=NS(=O)(=O)c3ccccc32)cc1 | -2 | 23 | -5 | 11 | 3
O=C(Cc1ccc2c(c1)OCCO2)N/N=C/c1ccco1 | · | 9 | 1 | -13 | 7
CN(C)CC(=O)N[C@@H]1C[C@@H]2O[C@@H](CO)CC[C@@H]2O[C@@H]1CCc1ccc(C2=CCCCC2)cc1 | · | · | · | 0 | ·
CCOC(OCC)P(=O)(CNC(c1ccccc1)(c1ccccc1)c1ccccc1)OCC (configuration not stated) | · | · | · | 18 | ·
Cc1cccn2c(=O)c3cc(C(=O)NC4CCCC4)n(C)c3nc12 | -75 | 5 | 21 | -19 | -2
CCOc1ccc(/C=N/NC(=O)c2cc3c(OC)cc(OC)c(OC)c3[nH]2)cc1 | 27 | 34* | 1 | 15 | 0
Cc1c(OCC(=O)N2CCC(C(N)=O)CC2)ccc2c3c(c(=O)oc12)CCCC3 | 2 | 10 | 18 | -8 | 0
Cc1cccc(Nc2c([N+](=O)[O-])c(=O)oc3ccccc23)c1 | -1 | 32* | -4 | -6 | -4
CCOC(=O)c1cc(-c2ccccc2)nc2nc(N(CC)CC)sc12 | -483 | 10 | 65* | -52 | 24
N=c1c2c(-c3ccccc3)c(-c3ccccc3)n(CCc3ccccc3)c2ncn1C1CCC(O)CC1 (configuration not stated) | · | · | · | -2 | ·
Cc1ccc2nc3nc(NCC4CCCO4)c(C(=O)NC4CCCC4)cc3c(=O)n2c1 (configuration not stated) | i | 5 | 151* | -148 | 1
SMILES | RecA splice inh | GDH-TPI counter | FBA Mtb inh | CCHFV vOTU inh | Mtb betalactam
CN1CCc2c1nc1ccccc1c2NC(=O)CN1CCCC1 | -1 | 7 | 26 | 10 | 1
CCOC(=O)c1sc2nccc(N(C)C)c2c1N=CN(C)C | -9 | 15 | 11 | -3 | -5
COC(=O)[C@]12C[C@H](CC(=O)NCC34CC5CC(CC(C5)C3)C4)C(=O)N(Cc3ccc(Cl)cc3Cl)C1=C[C@H](C(C)(C)C)O[C@@H]2C | · | · | · | 16 | ·
O=C1NC(=NCc2ccccc2)S/C1=C\c1ccccc1 | 1 | 43* | -2 | 14 | -3
CC(=O)Nc1nc(-c2ccc(Cl)cc2)nc(C)c1C(C)=O | 0 | -4 | 2 | 4 | 1
CCOC(=O)c1nc2sc3c(c2c(=O)n1C(C)C(=O)OCC)CCCC3 (configuration not stated) | 3 | 11 | 135* | -169 | 88
CC(C)(C)CC(=O)Nc1ccc(-c2cn3cccnc3n2)cc1 | -4 | 15 | + | -380 | -2
O=C(CCN1C(=O)S/C(=C\c2ccc(F)cc2)C1=O)Nc1ccc(O)cc1C(=O)O | -3 | 43* | 0 | 22 | 4
O=C(NCCN1C(=O)S/C(=C\c2ccc(F)cc2)C1=O)c1cccc(S(=O)(=O)N2CCOCC2)c1 | 11 | 36* | -3 | 1 | 4
O=C(N1CCN(c2cccc(Cl)c2)CC1)C1(S(=O)(=O)c2ccc(Cl)cc2)CC1 | · | -3 | 1 | -8 | 9
O=C(C1=C(O)C(=O)N(CCN2CCOCC2)C1c1cccc(Br)c1)c1cc2ccccc2o1 (configuration not stated) | 4 | 10 | 134* | 20 | 2
COc1cccc(NC(=S)Nc2cccc3ccccc23)c1 | 2 | -2 | 21 | -3 | 22
O=C(CC(=O)c1ccccc1O)c1cccc(F)c1 | 4 | 11 | 4 | · | 98
COc1ccc(-c2nnc(Nc3nc4c(OC)cccc4s3)o2)c(OC)c1 | · | 69* | 60* | 11 | -2
O=C(O)c1ccc(/C=N/NC(=O)c2ccc(NS(=O)(=O)c3cccs3)cc2)cc1 | -3 | 74* | 2 | 16 | 3
COc1ccc(C(=O)CC2(O)C(=O)N(CN3CCOCC3)c3ccc(Br)cc32)cc1 (configuration not stated) | · | · | · | -3 | ·
C=CCC1S/C(=N/N=C/c2cccs2)NC1=O (configuration not stated) | 0 | 53* | -3 | 4 | 40
COc1cc2ccc(-c3ccc4ccccc4n3)cc2cc1OC | · | 21 | 26 | -19 | ·
COc1ccccc1/C=C/C=N/NC(=O)c1ccncc1 | -1 | 44* | -6 | 14 | 99
C[C@@H]1COc2cc(N3CCCC3)ccc2S(=O)(=O)N1C | · | · | · | 7 | ·
O=C1NC(=Nc2ccccc2Cl)S/C1=C\c1cccc([N+](=O)[O-])c1O | -2 | 36* | -10 | 19 | 9
CCCCc1cc(=O)oc2c3c(cc(OCC(=O)N4CCC[C@H]4C(=O)O)c12)OC(C)(C)CC3 | -2 | 27 | + | -215 | 2
COC(=O)C1CN(Cc2ccccc2)CCS(=O)(=O)N1Cc1ccc(F)cc1 (configuration not stated) | · | · | · | 2 | ·
COC(=O)[C@@]1(Cc2ccc(F)cc2)[C@H]2c3cc(C(=O)N4CCCC4)n(C)c3C[C@H]2CN1C(=O)c1ccccc1 | · | · | · | 3 | ·
Cc1ccsc1/C=N/N=C1\C(=O)Nc2ccccc21 | 1 | 15 | -5 | 6 | 2
CC(=O)Nc1ccccc1NC(=O)C/C(C)=N/NC(=O)c1ccncc1 | -3 | 10 | 1 | 20 | 99

Screens (PubChem)
